# Screens as filed in PubChem BioAssay.
# A selection: hits, their analogues and other compounds. The true share with any hit is near 2.2%.
# KLF5 inhibitor = suppresses KLF5 promoter-driven expression | DLD-1 KLF5 promoter-luciferase reporter, luminescence | inhibition, % at 5 µM | 290,000 tested, 0.23% active;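 active = inhibition above a per-plate limit of that plate's mean compound inhibition plus 3 SD, cut at about 60% in these data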;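 also: 0% = DMSO wells and 100% = LY294002 at 200 µM; higher means less KLF5 promoter-driven luciferase light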
# BaF3 tox = counter-screen for JAK2V617F inhibitors: parental Ba/F3 viability inhibitors; CellTiter-Glo ATP luminescence; inhibition, % at 5.6 µM; 220,000 tested, 1.1% active;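 active = inhibition above a per-campaign cutoff, the mean inhibition of all tested compounds plus 3 SD, cut at about 27% in these data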;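 also: 0% = DMSO wells and 100% = JAK Inhibitor I control wells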
# IEC-6 cytotox = IEC-6 cytotoxicity, counter-screen for KLF5 inhibitors; luminescence viability; inhibition, % at 5 µM; 290,000 tested, 0.78% active; AID 1825; in the data active = inhibition above about 22%;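 also: 0% = plate median of test compound wells and 100% = cytotoxic reference compound wells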
# aSyn UTR inh = 5' untranslated region of α-synuclein, MLPCN primary screen. alpha-synuclein 5'UTR reporter, inhibitor activity. inhibition, % (tested at 7.5 µM). 300,000 tested, 0.82% active. AID 1813; in the data active = inhibition above about 60%;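 also: H4 neuroglioblastoma cells stably carrying SNCA 5'UTR luciferase fusion; 0% = DMSO wells and 100% = positive control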
# APP 5UTR inh = APP translation inhibition. SH-SY5Y APP 5'UTR-luciferase reporter, luminescence. inhibition, % at 2 µM. 190,000 tested, 0.82% active;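 active = inhibition above a set limit, derived from the sample mean plus 3 SD, cut at about 45% in these data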
# Ba/F3 V617F tox = lowers viability of Ba/F3 cells expressing EpoR and JAK2V617F; ATP luminescence; inhibition, % at 5.6 µM; 220,000 tested, 1.1% active; AID 1446;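 active = inhibition above the campaign mean plus 3 SD over all tested compounds, cut at about 24% in these data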;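 also: cytokine-independent growth of Ba/F3 cells driven by EpoR plus mutant JAK2; 0% = DMSO-treated cells and 100% = JAK inhibitor I control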
# The depositor's hits bear a star; . = no result shown.
SMILES,KLF5 inhibitor,BaF3 tox,IEC-6 cytotox,aSyn UTR inh,APP 5UTR inh,Ba/F3 V617F tox
COC(=O)C1=C(NC(=O)c2ccc(C)cc2)CCS1,-33.8,4.0,-0.9,-53.3,5.3,0.4
O=C(CCc1nnc(COc2ccccc2)o1)NCCc1cccs1,-47.1,5.9,-8.2,0.9,-23.2,-1.4
O=C(COc1ccc(Oc2ccccc2)cc1)NCc1cn2ccccc2n1,21.9,26.6*,37.4*,62.4*,18.2,31.1*
CC1CN(S(=O)(=O)c2cccc(C(=O)NCCCn3ccnc3)c2)CC(C)O1 (configuration not stated),-22.0,4.6,1.4,5.4,2.6,0.7
CCc1ccc(-c2nc(SCC(=O)N(C)C3CCS(=O)(=O)C3)n[nH]2)cc1 (configuration not stated),.,.,.,8.5,.,.
Fc1ccc(NC(=S)N2CCCN(c3ccc(C(F)(F)F)cn3)CC2)c(F)c1,-7.7,32.9*,-6.0,10.5,.,35.4*
CC#CC[N+](C)(C)CCCCCCCC,27.4,63.4*,8.4,5.1,.,66.1*
Cc1cccc(N2C(=O)N3[C@H](c4ccc(Br)cc4)[C@@H]4C(=O)N(C(C)(C)C)C(=O)[C@@H]4[C@]3(C)C2=O)c1,-9.9,.,7.4,19.6,.,.
CCC(=O)NC(Cc1ccccc1)c1ccc2c(c1)OCCCO2 (configuration not stated),-35.8,30.8*,-3.3,-10.7,-11.1,38.7*
C=CCN1C(=O)C2C(C(=O)NC3CCCC3)C3C=CC2(O3)C1C(=O)NC1CCCC1 (configuration not stated),-27.7,.,-0.8,0.8,.,.
COc1ccc(CCNC(=O)CSc2nnc3ccc(-c4ccccn4)nn23)cc1,.,.,.,-5.8,.,.
COc1cc(C(=O)N/N=C/c2ccc(OC(=O)N3CCOCC3)cc2)cc(OC)c1OC,-12.5,3.6,9.2,7.1,60.8*,0.9
CSc1ccc(COC(=O)c2cc([N+](=O)[O-])ccc2N2CCOCC2)cc1,.,.,.,66.9*,.,.
C#CCOCCOCCOCCNc1nc(N2CCN(C(=O)CCCCCCCCCCNC(=O)[C@H](CCCCN)n3cc(C[C@@H](C)CC)nn3)CC2)nc(N2CCN(C(=O)CCCCCCCCCCNC(=O)[C@H](CCCCN)n3cc(C[C@@H](C)CC)nn3)CC2)n1,.,.,.,106.8*,.,.
CCOc1ccccc1C(=O)NCC(=O)NNC(=O)c1cccc(S(=O)(=O)Nc2ccc(OC)cc2)c1,.,.,.,9.3,.,.
COc1cc(C)c(Cc2cnc(N)nc2N)cc1OC,-16.1,-2.0,-8.2,-2.2,.,32.8*
CN(Cc1ccccc1)S(=O)(=O)c1ccc(Cl)c(C(=O)NCc2cccnc2)c1,.,.,.,2.3,.,.
CC(C)Oc1ccccc1C1Nc2ccccc2C(=O)N1c1ccc2c(c1)OCCO2 (configuration not stated),-30.7,1.0,0.6,68.1*,-150.1,-2.7
COc1cccc(NS(=O)(=O)c2ccc(-n3cccn3)cc2)c1,-0.4,.,0.2,-11.4,.,.
Cn1c(=O)c(=O)n(C)c2cc(S(=O)(=O)N3CCc4ccccc43)ccc21,25.1,30.6*,2.3,12.0,-11.2,-2.4
COCCNC(=O)/C(C#N)=C\c1ccc(CNC(=O)C(=O)Nc2ccc(C)c(C)c2)o1,2.7,10.1,3.0,8.8,-16.1,1.7
CCN1CCN(C(=O)CCc2ccc(S(=O)(=O)NCCc3ccccc3)cc2)CC1,-27.2,0.5,-1.0,26.2,55.6*,-1.9
COc1ccc2nc(C)cc(NCc3ccc(F)cc3)c2c1,16.1,.,16.7,13.6,.,.
C=CCn1c(C)cc(C2=NNC(=Nc3ccc(C)cc3)SC2)c1C,3.5,2.1,-4.7,-4.2,-14.1,0.1
CCOc1ccc(-c2nc(CSCC(=O)NCc3ccco3)c(C)o2)cc1,18.1,2.4,1.0,45.9,48.5*,-2.9
SMILES,KLF5 inhibitor,BaF3 tox,IEC-6 cytotox,aSyn UTR inh,APP 5UTR inh,Ba/F3 V617F tox
Cn1c(=O)c2ccccc2n(CC(=O)N2CCCc3ccccc32)c1=O,-29.2,.,1.6,6.9,.,.
O=C1/C(=C\c2ccncc2)CCc2ccccc21,.,.,.,-4.7,.,.
C[N+]1(CC(=O)NNc2c3ccccc3nc3ccccc23)CCOCC1,9.2,28.9*,1.2,-6.3,-16.6,17.0
CCOC(=O)C1(Cc2cccc(Cl)c2)CCCN(C(=O)c2ccc(COC)s2)C1 (configuration not stated),-50.7,.,-1.8,-8.6,.,.
CCOC(=O)c1[nH]c2ccc(OC)cc2c1NC(=O)c1nonc1C,-21.3,-0.1,0.5,5.6,46.3*,2.9
CNS(=O)(=O)c1cccc(C(=O)Nc2cccnc2)c1,-22.0,1.8,-10.9,14.5,22.5,-2.6
O=C(CN1C(=O)c2ccccc2S1(=O)=O)N1CCN(c2ccccc2F)CC1,2.2,7.0,-3.5,14.3,3.1,-0.2
COc1ccc(-c2c[n+]3c(n2-c2ccccc2)SCC3)cc1,-13.1,61.2*,1.9,9.8,.,73.1*
CC(C)CCN1C(=O)c2ccc(C(=O)Nc3ccccn3)cc2C1=O,-0.2,.,10.3,-13.8,.,.
COc1ccc(NS(=O)(=O)c2ccc3oc(SC(C)C(N)=O)nc3c2)cc1 (configuration not stated),-34.0,.,6.8,-12.0,.,.
CCCCCc1ccc(OCCOCCn2c[n+](C)c3ccccc32)c(CCCCC)c1,8.5,81.5*,15.9,25.9,28.9,100.8*
COc1cccc(/C=N/Nc2cc(N3CCOCC3)ncn2)c1O,39.5,.,-6.4,72.2*,.,.
O=C(Nc1cc2c3c(c1)CC(=O)N3CCC2)c1ccco1,.,.,.,-5.1,.,.
COc1ccc(CCNC(=O)CN2C(=O)NC(Cc3c[nH]c4ccccc34)C2=O)cc1 (configuration not stated),-42.4,.,-6.7,12.9,.,.
Cc1ccc(NC(=O)/C=C/c2ccc([N+](=O)[O-])s2)c(C)c1,-9.5,-2.0,-0.8,-93.0,93.3*,11.4
Cn1c(=N)n(CC(=O)c2ccccc2)c2ccccc21,-40.9,0.0,10.2,89.8*,.,1.6
Cc1[nH]c2ccccc2c1C(C[N+](=O)[O-])c1ccco1 (configuration not stated),3.5,6.5,-2.8,-0.8,14.2,1.9
O=C(O)c1cc(O)ccc1NC(=O)C(c1ccccc1)c1ccccc1,-27.0,.,2.9,16.5,.,.
Cc1cccc(C)c1OCC(O)CN(Cc1ccccc1O)C1CCCCC1 (configuration not stated),-37.9,3.2,1.1,61.8*,4.2,1.9
COc1ccc(C(=O)CNc2cccc(F)c2)cc1,-95.3,.,-3.7,-101.2,.,.
COc1ccc(-c2nc(CN3CCN(c4cc(C)nc(C)c4)CC3)c(C)o2)c2ccccc12,-34.4,5.5,-2.7,67.9*,11.5,0.5
COc1ccc(C(=O)Cn2c(=N)n(C)c3ccccc32)cc1,-73.3,-0.8,14.6,-62.4,.,0.5
CCOc1ccc(C2NC(=O)CCC2[N+](=O)[O-])cc1 (configuration not stated),-18.4,.,-1.6,-1.0,.,.
Cc1cc2sc3ccc(C#CC4(O)CCCCC4)cc3c(=O)c2cc1C,.,.,.,102.2*,.,.
Cc1cc2[nH]c(=O)c(=O)[nH]c2cc1S(=O)(=O)NC1CCCCC1C (configuration not stated),-8.8,.,3.9,-6.2,.,.
